Assay: qHTS profiling of inhibitors of Plasmodium falciparum (DD2) proliferation (acoustic dispense)
Conditions: P. falciparum Dd2 in erythrocytes, SYBR Green DNA, 72 h; at 49.8 µM (top of the series) unless noted

Structure (SMILES)	parasite growth, lower = inhibition
Cc1nc2c(C#N)cccc2n1-c1ccc(C(=O)NC2CC2)s1	2.19%
CN([C@@H](Cc1ccc(OS(=O)(=O)c2cccc3cnccc23)cc1)C(=O)N1CCN(c2ccccc2)CC1)S(=O)(=O)c1cccc2cnccc12	0.489%
Nc1ccc(-c2ccc3ncc4ccc(=O)n(-c5cccc(C(F)(F)F)c5)c4c3c2)cn1	-0.538%
CN[C@@H](C)C(=O)N[C@H]1CCCC[C@H]2CC[C@@H](C(=O)N[C@@H](c3ccccc3)c3cn(CCCCc4ccc(CCCCn5cc([C@@H](NC(=O)[C@@H]6CC[C@@H]7CCCC[C@H](NC(=O)[C@H](C)NC)C(=O)N76)c6ccccc6)nn5)cc4)nn3)N2C1=O	0.728%
CCCCCCCCCCOc1cc2c(=O)c(C(=O)OCC)c[nH]c2cc1OCC	1.27%
Cn1cnc(=N)c2[nH]cnc21	0.26%
COC1=C2C[C@@H](C)C[C@H](OC)[C@@H](O)[C@@H](C)C=C(C)[C@H](OC(N)=O)[C@@H](OC)C=CC=C(C)C(=O)NC(=CC1=O)C2=O	-0.39%
CO[C@@H]1C(N(C)C(=O)c2ccccc2)C[C@H]2O[C@]1(C)n1c3ccccc3c3c4c(c5c6ccccc6n2c5c31)C(=O)NC4=O (stereo not given in full)	10.1%
CN[C@@H]1C[C@H]2O[C@@](C)([C@H]1OC)n1c3ccccc3c3c4c(c5c6ccccc6n2c5c31)C(=O)N[C@H]4O	0.898%
COc1cc2c(Oc3ccc(NC(=O)C4(C(=O)Nc5ccc(F)cc5)CC4)cc3F)ccnc2cc1OCCCN1CCOCC1	0.0003%
Cn1cc(CNCC2CCN(c3ncc(C(=O)NO)cn3)CC2)c2ccccc21	0.158%
COc1cc(NC(C)CCCN)c2ncccc2c1 (stereo not given)	-0.0889%
CC(C)Oc1cc(Nc2nc(N[C@@H](C)c3ccc(F)cn3)ncc2Cl)[nH]n1	3.28%
O=C1c2c(O)ccc(O)c2C(=O)c2c(NCCNCCO)ccc(NCCNCCO)c21	-3.56%
CCCCN(CCCC)CCC(O)c1cc2c(Cl)cc(Cl)cc2c2cc(C(F)(F)F)ccc12 (stereo not given)	-0.281% [at 23.2 µM]
COc1cc2nc(N3CCCN(C)CC3)nc(NC3CCN(Cc4ccccc4)CC3)c2cc1OC	-0.574%
C=C[C@@H]1CN2CC[C@@H]1C[C@H]2[C@H](O)c1ccnc2ccc(OC)cc12	0.438%
CC(C=CC(=O)NO)=C[C@@H](C)C(=O)c1ccc(N(C)C)cc1	-0.545%
CC[C@H]1OC(=O)[C@H](C)[C@@H](O[C@H]2C[C@@](C)(OC)[C@@H](O)[C@H](C)O2)[C@H](C)[C@@H](O[C@@H]2O[C@H](C)C[C@H](N(C)C)[C@@H]2O)[C@](C)(O)C[C@@H](C)CN(C)[C@H](C)[C@@H](O)[C@]1(C)O	9.84%
CCN(CC)Cc1cc(Nc2ccnc3cc(Cl)ccc23)ccc1O	0.736% [at 23.2 µM]
CN(C(=O)OC(C)(C)C)[C@@H](Cc1ccc(O[S+](=O)([O-])c2cccc3cnccc23)cc1)C(=O)N1CCN(C(=O)OCc2ccccc2)CC1	-0.325%
CCNC(=O)c1noc(-c2cc(C(C)C)c(O)cc2O)c1-c1ccc(CN2CCOCC2)cc1	112%
Cn1cc(C2=C(c3c4n(c5ccccc35)CCC(CN)C4)C(=O)NC2=O)c2ccccc21 (stereo not given)	2.27%
CS(=O)(=O)CCNCc1ccc(-c2ccc3ncnc(Nc4ccc(OCc5cccc(F)c5)c(Cl)c4)c3c2)o1	5.58%
CCC(C=C[C@@H]1OC(=O)C=C[C@H]1C)=C[C@H](C)CC=CC(C)=C[C@@H](C)C(=O)[C@@H](C)[C@H](O)[C@@H](C)CC(C)=CC(=O)O	97.6% [at 1.88 µM]
Cc1cn(-c2cc(NC(=O)c3ccc(C)c(Nc4nccc(-c5cccnc5)n4)c3)cc(C(F)(F)F)c2)cn1	7.6%
COc1cc([C@@H]2c3cc4c(cc3[C@@H](O[C@@H]3O[C@@H]5CO[C@@H](c6cccs6)O[C@@H]5[C@H](O)[C@@H]3O)[C@H]3COC(=O)[C@H]23)OCO4)cc(OC)c1O	-0.345%
CC(Sc1nc2ccccc2[nH]1)C(=O)NN=Cc1cc(Br)ccc1O (stereo not given)	99.5% [at 4.15 µM]
CC[C@H]1OC(=O)[C@H](C)C(=O)[C@H](C)[C@@H](O[C@H]2O[C@H](C)C[C@H](N(C)C)[C@@H]2O)[C@](C)(OC)C[C@@H](C)C(=O)[C@H](C)[C@H]2N(CCCCn3cnc(-c4cccnc4)c3)C(=O)O[C@]12C	4.52%
C#Cc1cccc(Nc2ncnc3cc(OC)c(OCCCCCCC(=O)NO)cc23)c1	-0.648%
